# Measurements: ChEMBL document CHEMBL3433997, “St. Jude Leishmania screening dataset” (2016)
# Experiments:
# Assay type in all cases: functional
# [1] = molecular target: Solute carrier family 2, facilitated glucose transporter member 1 (Homo sapiens) (UniProt P11166); assay: ST_JUDE_LEISH: Cytotoxicity at 2uM final concentration against transgenic Leishmania Mexicana promastigotes LmGLUT1 that are glucose transport deficient and complemented with the human glucose transporter GLUT1. Activity is measured by DNA content using SYBR green in vitro
# [2] = molecular target: Hexose transporter 1 (Plasmodium falciparum) (UniProt O97467); assay: ST_JUDE_LEISH: Cytotoxicity at 2uM final concentration against transgenic Leishmania Mexicana promastigotes LmPfHT that are glucose transport deficient and complemented with the Plasmodium falciparum hexose transporter. Activity is measured by DNA content using SYBR green in vitro
# [3] = molecular target: Glucose transporter (Leishmania mexicana) (UniProt O61059); assay: ST_JUDE_LEISH: Cytotoxicity at 2uM final concentration against transgenic Leishmania Mexicana promastigotes LmGT2 that are glucose transport deficient and complemented with the L. Mexicana glucose transporter 2. Activity is measured by DNA content using SYBR green in vitro
# Solute carrier family 2, facilitated glucose transporter member 1 (Homo sapiens), sequence (P11166 whole entry): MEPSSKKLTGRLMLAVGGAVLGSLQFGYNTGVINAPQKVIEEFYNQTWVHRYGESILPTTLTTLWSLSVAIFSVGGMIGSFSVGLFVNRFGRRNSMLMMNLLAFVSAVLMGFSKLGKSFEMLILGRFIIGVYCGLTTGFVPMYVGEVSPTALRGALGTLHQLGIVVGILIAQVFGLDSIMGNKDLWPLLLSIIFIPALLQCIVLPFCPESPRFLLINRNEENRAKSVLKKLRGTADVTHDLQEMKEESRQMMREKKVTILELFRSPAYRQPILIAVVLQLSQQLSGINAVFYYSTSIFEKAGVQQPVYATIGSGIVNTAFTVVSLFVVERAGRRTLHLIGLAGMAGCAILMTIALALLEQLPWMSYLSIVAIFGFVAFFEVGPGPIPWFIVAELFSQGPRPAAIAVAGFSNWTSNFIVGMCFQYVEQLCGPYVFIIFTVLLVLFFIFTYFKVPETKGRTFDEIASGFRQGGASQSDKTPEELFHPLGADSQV
Compound,inhibition [1] [%],inhibition [2] [%],inhibition [3] [%]
Nc1nc(-c2ccc3c(Nc4ccc(F)c(Cl)c4)ccnc3c2)cs1,3.22,4.08,3.86
COc1cccc(-c2cc(C(F)(F)F)n3ncc(C(=O)Nc4cc(Cl)ccc4O)c3n2)c1,0.65,1.53,-2.22
CN1CCC(NCc2cccc(-c3ccc(S(=O)(=O)NCc4ccccc4)c(F)c3)c2)CC1,2.09,3.75,4.35
O=C(CCC1CCCCC1)NCCNc1cccc2ccccc12,-0.06,-0.34,-3.97
Cc1cc(N[C@@H](Cc2ccccc2)C(=O)NCc2cccs2)nc(NCCOc2ccccc2)n1,8.74,10.4,5.27
COc1ccc(CCCON2C(=N)N=C(N)NC2(C)C)cc1,16.7,23,18
FC(F)(F)c1ccc2c(NCCc3ccccc3)ccnc2c1,4.24,5.12,3.79
CCCCCCCN(Cc1ccc(OC(C)(C)C(=O)OCC)cc1)C(=O)Cc1ccc(F)cc1F,2.17,1.8,2.23
Cc1c(CN2CCC(N3CCC(C(=O)NC4CC4)CC3)CC2)[nH]c2c(Cl)cccc12,9.37,11.6,9.75
COc1cc(NCCCNCc2cn(S(=O)(=O)c3ccccc3)c3ccccc23)nc2ccccc12,3.92,4.04,3.17
Cc1ccc(Cc2c[nH]c(NCCSCc3ccc(CN(C)C)s3)nc2=O)cn1,1.24,1.14,2.78
O=C(Nc1ccc(-c2cccc(-c3nc4cc(F)ccc4[nH]3)c2)cc1)c1cnn2cccnc12,2.14,3.22,0.84
Nc1cccc(CNCc2cccc(-c3ccc(-c4nc5cc(C(F)(F)F)ccc5[nH]4)cc3)c2)c1,4.8,6.83,3.77
COc1ccc2ncc(F)c(CCN3CC(O)C(CNCc4ccc5c(c4)OCCO5)C3)c2n1 (configuration not stated),6.54,4.38,-0.93
CC(C)N1CCN(C(CN2CCN(CCCOc3cccc4ccccc34)CC2)c2ccc(F)cc2)CC1 (configuration not stated),-1.68,0.92,4.19
N#Cc1ccc2c(c1)CN(CCCCNC(=O)c1ccc(-c3ccccc3)cc1)CC2,3.14,3.16,3.99
O=C(NCc1ccccc1)Nc1ccc(-c2cccc(-c3nc4cc(C(F)(F)F)ccc4[nH]3)c2)cc1,-0.99,-0.18,-1.23
O=C1COc2ccc(S(=O)(=O)N3CCC[C@@H]3CCN3CCC(c4c[nH]c5cnccc45)CC3)cc2N1,0.76,0.68,2.12
COc1ccc(C2CC(c3ccccc3O)=NN2C(=O)c2ccco2)cc1OC (configuration not stated),0.86,1.48,-2.92
O=C(/C=C/c1ccc(Cl)c(Cl)c1)NCCCCCN1CCC(NC(=O)Nc2cc(F)ccc2F)CC1,2.34,2.81,6.16
COc1ccc(OC)c(NC(=O)C2c3ccccc3C(=O)N(CC(C)C)C2c2cccs2)c1 (configuration not stated),-1.99,-2.35,-0.44
CN(Cc1ccncc1)C(Cc1ccccc1)C1CCN(Cc2ccc(O)c(Cl)c2)CC1 (configuration not stated),1.88,2.51,-0.31
Cc1cc(CN2CCC(N3CC(c4ccccc4)(c4ccccc4)OCC3=O)C2)ccc1O (configuration not stated),0.59,0.87,-3.65
O=C(Nc1cc(Cl)ccc1O)c1cc(-c2ccccc2O)no1,-2.41,-2.61,-2.64
CN(C)CCNc1nccc(N2CCc3ncnc(Nc4ccc(OCc5cccc(F)c5)c(Cl)c4)c3C2)n1,20,28.4,3.49

Compound,inhibition [1] [%],inhibition [2] [%],inhibition [3] [%]
c1ccc(-c2nc(Nc3nc4ccccc4[nH]3)[nH]c2-c2ccccc2)cc1,10.8,6.74,4.43
CCc1cc2c3c(N)nc(N)nc3ccc2n1CC,40.4,58,39.4
CC(C)N1CCC(N(Cc2ccc(-c3ccc(Cl)cc3)cc2)C(=O)Cn2c(CCc3cccc(F)c3F)cc(=O)c3ccccc32)CC1,2.59,2.15,1.92
Cn1cc(C2CCN(CCCCCNC(=O)/C=C/c3ccc(Cl)c(Cl)c3)CC2)c2cc(O)ccc21,1.48,2.56,1.47
Nc1cc(-c2cccc(Cl)c2)nn1-c1ccnc2cc(Cl)ccc12,-0.77,-0.13,-4.37
COc1ccc(C(=O)C2CCN(CCCCNC(=O)c3ccc(NC(=O)c4cc(Cl)cc(Cl)c4)cc3)CC2)cc1,3.02,4.08,2.05
COc1c(C2CCN(CCCCNC(=O)c3ccc(-c4ccc(C#N)cc4)cc3)CC2)ccc2c1C(C)(C)CCC2(C)C,1.57,2.62,-0.67
COCCSc1nc2scc(C)c2c(=O)n1Cc1cccc(OC)c1,3.26,4.92,4.9
Nc1nc(N)c2c(n1)CCc1cc(Br)ccc1-2,1.65,4.52,2.4
COc1ccc2nccc([C@@H](O)CN3CCC(NCc4nc5ccc(F)cc5[nH]4)CC3)c2c1,2.34,1.93,2.2
COCCNC(=O)c1ccc(OC2CCN(Cc3ccc(F)c(F)c3)CC2)c(Cl)c1,0.95,1.83,-2.21
O=C(N[C@@H](CC1CCCCC1)C(=O)NCCN1CCCC1)c1ccc(O)c(-c2ccc(Cl)c(Cl)c2)c1,0.12,0.41,0.58
CCNC(=O)Nc1ccc(-c2cccc(-c3nc4cccc(C)c4[nH]3)c2)cc1,5.51,5.35,3.12
CC(C)C(=O)NC(c1ccc(Cl)cc1)c1ccc2cccnc2c1O (configuration not stated),3.14,5.18,2.63
CC(=O)N(C)c1cccc(C(=O)Nc2ccc(-c3cccc(-c4nc5cccc(C)c5[nH]4)c3)cc2)c1,2.19,1.06,-8.47
COc1cccc(C(=O)Nc2ccc(-c3nc4ccccc4[nH]3)cc2)c1,3.48,1.76,0.31
O=C(Nc1cccc(CN2CCCN(Cc3ccc4c(c3)OCO4)CC2)c1)c1ccc(Cl)c(Cl)c1,6.43,5.95,8.61
Fc1cc(CN2CCCC2)ccc1OCCCN1CCN(c2cccc(Cl)c2Cl)CC1,4.56,5.47,4.5
COc1cc(C(=O)N2CCOC(CCN3CCc4c(c5ccccc5n4C)C3)(c3ccc(Cl)c(Cl)c3)C2)cc(OC)c1OC (configuration not stated),-0.35,0,-1.26
N#Cc1cccc(C(=O)Nc2cccc(-c3cccc(CN4CCNCC4)c3)c2)c1,4.13,6.34,3.25
CN1CCc2ccc(NC(=O)Nc3ccc(-c4ccccc4)cc3)cc2C1,1.53,0.83,0.87
Nc1nc(Nc2cccc(Cl)c2)ncc1C(=O)NCc1ccncc1,9.01,7.86,8.62
O=C(Nc1ccc2c(c1)CCNCC2)c1ccc(-c2ccc(Cl)cc2)cc1,58.3,104,109
CCc1ccc(C2CCN(CCCCNC(=O)c3ccc(NC(=O)c4ccc(Cl)cc4)cc3)CC2)c(OC)c1,9.49,2.21,1.66
CC(=O)Nc1ccc(C(=O)Nc2ccc(-c3cccc(-c4nc5ccccc5[nH]4)c3)cc2)cn1,0.89,0.79,-0.56

Compound,inhibition [1] [%],inhibition [2] [%],inhibition [3] [%]
CCC(N)(C#Cc1ccc(-c2c(C)[nH]c(C)c(Br)c2=O)cc1)CC,2.45,2.05,0.36
O=C(NC1CCN(Cc2ccc(O)cc2)CC1)c1ccc(Cl)c(Cl)c1,4.53,4.25,-3.12
CC(NCC(O)Cn1c2ccccc2c2ccccc21)c1ccccc1 (configuration not stated),0.86,1.68,-1.46
O=C(CNC(=O)c1ccc(O)cc1)Nc1cccc(-c2cccc(-c3nc4cc(C(F)(F)F)ccc4[nH]3)c2)c1,3.81,4.39,2.15
CN(C)CCN(C)Cc1cccc(-c2cccc(NC(=O)c3cccc(C#N)c3)c2)c1,2.87,2.86,4.89
OC(Cn1ccnc1)(c1ccc(Cl)cc1Cl)C1CCCCC1 (configuration not stated),7.78,1.5,-0.69
Cn1cncc1-c1cc2c(Nc3ccc(OCc4ccccc4)cc3)ncnc2cn1,4.63,5.99,1.66
Cc1ccccc1NC(=S)NC1CCN(CCCCCNC(=O)/C=C/c2ccc(Cl)c(Cl)c2)CC1,5.52,4.69,2.71
O=C(NCc1ccccc1)Nc1ccc(-c2ccc(-c3nc4cc(C(F)(F)F)ccc4[nH]3)cc2)cc1,2.91,4.48,0.55
OC(CNc1ccnc(Nc2cccc(Cl)c2)n1)c1cccc(F)c1 (configuration not stated),3.71,4.41,-3.09
O=C(Nc1cccc(C(F)(F)F)c1)c1cccc(S(=O)(=O)NCC2CCCN(CC3CCCCC3)C2)c1 (configuration not stated),-0.44,0.12,-2.09
CCN1CCN(CCCNc2c3ccccc3nc3ccccc23)CC1,65.5,55.3,39.1
CC1CCCN(c2ccc(NC(=O)c3cccs3)cc2[N+](=O)[O-])C1 (configuration not stated),1.22,1.19,-1.43
CCc1ccc(C(=O)NC(=O)c2ccccc2O)cc1,3.44,3.45,3.61
COc1ccc2nccc([C@@H](O)CN3C4CCC3CC(NCc3ccc5c(n3)NC(=O)CS5)C4)c2n1 (some centres not stated),1.63,1.76,-2.06
O=C(Nc1ccc2ccccc2n1)c1ccccc1-c1ccccc1,-0.59,2.19,-0.78
CC(c1cccc(Nc2nccc(-c3c(-c4cccc(NC(=O)c5c(F)cccc5F)c4)nn4ncccc34)n2)c1)S(C)(=O)=O (configuration not stated),-2.21,1.6,0.35
CN1CCCC(COc2cc3c(cc2Br)CCN3C(=O)Nc2ccc(-c3ccncc3)c(Cl)c2)C1 (configuration not stated),9.37,5.78,3.35
COc1ccc2c(c1)CC(CNC[C@H](O)c1cccc(Cl)c1)CC2 (some centres not stated),-1.38,0.78,1
CC(CN(C)C)C(=O)Nc1cccc(-c2ccc(-c3nc4ccccc4[nH]3)cc2)c1 (configuration not stated),12.2,9.79,7.36
CCCCc1ccc(NC(=O)Nc2cccc(CCNCc3ccccc3)c2)cc1,11.8,11.4,10.2
O=C(Nc1ccc(F)c(C(F)(F)F)c1)N[C@H]1CCN(CCCCCNC(=O)C2CC2c2ccc(Cl)c(Cl)c2)C1 (some centres not stated),-0.22,-0.44,-2.52
CCOc1ccc(C(=O)Nc2cc(Br)c3c(c2)CNCC3)cc1Br,11.7,12.7,6.15
CC(=O)c1c[nH]c2ccc(/C=C/C(=O)NC3CCC(CCN4CCc5ccc(C#N)cc5CC4)CC3)cc12 (configuration not stated),19.5,14.9,18.9
